Bioassay records from PubChem.
GDH-TPI inh – GDH-TPI coupled enzyme inhibition counter-screen; GDH-TPI coupled enzyme counterscreen, NADH absorbance; inhibition, % at 4.8 µM; 360,000 tested, 1.2% active; in the data active means inhibition above about 30%;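 further: 0% = DMSO wells and 100% = wells lacking the enzyme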
Rv3671c protease – inhibits the M. tuberculosis serine protease Rv3671c. P9WHR9. 320,000 tested, 0.048% active. inhibition, % at 5.96 µM. AID 2606; in the data active means inhibition above about 38%;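 further: extracellular domain of Rv3671c used as enzyme; 0% = enzyme with DMSO and 100% = no enzyme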
RecA splice inh – Mtb RecA intein splicing inhibition; cell-free RecA intein splicing, fluorescence; inhibition, % (no concentration beside the values); 290,000 tested, 0.75% active; in the data active means inhibition above about 30%;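 further: 0% = vehicle wells and 100% = reference inhibitor control wells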
Target sequence (P9WHJ3 whole entry, looked up, canonical isoform): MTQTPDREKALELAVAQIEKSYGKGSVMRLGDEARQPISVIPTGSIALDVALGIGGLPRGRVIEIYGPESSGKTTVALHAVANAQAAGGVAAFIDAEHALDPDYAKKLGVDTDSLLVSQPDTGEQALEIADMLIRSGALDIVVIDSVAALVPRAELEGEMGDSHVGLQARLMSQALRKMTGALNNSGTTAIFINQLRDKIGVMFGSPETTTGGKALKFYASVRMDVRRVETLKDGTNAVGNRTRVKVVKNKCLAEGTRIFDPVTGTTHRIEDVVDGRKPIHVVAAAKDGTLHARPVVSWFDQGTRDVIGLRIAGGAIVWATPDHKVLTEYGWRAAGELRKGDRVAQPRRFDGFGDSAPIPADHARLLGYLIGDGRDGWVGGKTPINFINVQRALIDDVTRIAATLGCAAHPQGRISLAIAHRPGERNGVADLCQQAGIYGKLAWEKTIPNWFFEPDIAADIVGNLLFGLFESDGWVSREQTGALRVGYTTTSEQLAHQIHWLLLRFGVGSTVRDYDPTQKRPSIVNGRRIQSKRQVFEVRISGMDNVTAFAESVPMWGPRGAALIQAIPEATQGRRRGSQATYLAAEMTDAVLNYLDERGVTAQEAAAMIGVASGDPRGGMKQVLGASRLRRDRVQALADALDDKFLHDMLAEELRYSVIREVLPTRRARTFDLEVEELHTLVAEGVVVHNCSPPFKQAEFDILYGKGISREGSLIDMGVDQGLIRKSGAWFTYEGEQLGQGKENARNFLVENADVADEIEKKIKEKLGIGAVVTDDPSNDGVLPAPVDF
Mtb betalactam – beta-lactam sensitization of Mtb H37Rv | M. tuberculosis H37Rv growth with meropenem, percent inhibition | inhibition, % at 25 µM | 330,000 tested, 0.27% active | AID 434955; call rule not given here;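 further: growth measured after seven days incubation then overnight dye step; 0% = bacteria only wells and 100% = bacteria with antibiotic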
Mtb FBA inh – inhibits M. tuberculosis FBA enzyme; P9WQA3; AID 588726; inhibition, % at 1 µM; purified M. tuberculosis FBA, fluorescence read-out; 360,000 tested, 2.3% active; in the data active means inhibition above about 27%;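 further: 0% = vehicle and 100% = reference inhibitor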
Mtb UGM inh – inhibitors of M. tuberculosis UDP-galactopyranose mutase; 320,000 tested, 0.06% active; P9WIQ1; inhibition, % at 10 µM; purified UGM, fluorescence polarization probe displacement; AID 504406; in the data active means inhibition above about 10%, passing the limit was not always enough
Active calls of the source: *; ? = inconclusive; . = no result given; + = active, no number. Most compounds without a hit are left out; they make up all but 4% or so of the library.

SMILES	GDH-TPI inh	Rv3671c protease	RecA splice inh	Mtb betalactam	Mtb FBA inh	Mtb UGM inh
Cn1ccc2c(-c3cccc(C=O)c3)cc3c(c21)C1CCC3O1 (stereo not given)	.	.	.	.	3	.
N#C/C(=C(/O)CCl)c1nnc2n1CCCCC2	-1	4	5	57	-5	-2
CS(=O)(=O)Nc1cccc(C2=NN(C(=O)c3ccco3)C(c3cccs3)C2)c1 (stereo not given)	19	-4	1	-10	-1	-2
O=C(/C=C/c1ccccc1Cl)c1ccc(O)cc1	35*	-2	4	89	-3	-1
CC1=CS/C(=C(/C#N)C(=O)N2CCCCC2)N1c1ccccc1	45*	-2	1	-13	-2	2
CCN(CC)S(=O)(=O)c1ccc(C(=O)Nc2nnc(NC(=S)Nc3ccccc3)s2)cc1	41*	-66	2	-2	0	1
O=C(O)c1cnn2c(C(F)(F)F)cc(-c3ccco3)nc12	39*	3	-11	8	-2	-1
COc1ccc(-c2cc(=O)c3c(O)cc(OC4OC(COC5OC(C)C(O)C(O)C5O)C(O)C(O)C4O)cc3o2)cc1O (stereo not given)	42*	3	-3	-2	3	-3
CCCc1[nH]nc2c1C(c1ccc(OC(=O)N3CCOCC3)c(OC)c1)C(C#N)=C(N)O2 (stereo not given)	-5	8	42*	3	-3	-1
CCCc1cc(=O)oc2cc(C)cc(OCC(=O)Nc3ccccn3)c12	3	-1	0	-4	23	2
COc1ccccc1C(=O)Nc1cccc(NC(=O)c2ccccc2OC)n1	3	-14	.	0	1	1
COC(=O)CCSCC(=O)Nc1ccc(C)c(S(=O)(=O)N2CCCCC2)c1	2	-5	4	-7	5	7
C=CCNC(=S)N/N=C/c1cn(C)c2ccccc12	32*	0	5	37	1	1
O=C(N/N=C/C=C/c1ccc2c(c1)OCO2)C(O)c1ccccc1 (stereo not given)	56*	-5	-4	-5	2	1
Cc1ccc(S(=O)(=O)N2CCOc3ccccc32)c(C)c1NS(C)(=O)=O	-4	-1	0	-9	-1	-3
Fc1cccc(Cc2c(-c3cccc(Cl)c3)nc3c4ccccc4ccn23)c1	.	.	.	.	6	.
O=C(O)c1ccccc1C(c1ccccc1)c1ccccc1O (stereo not given)	0	.	.	.	-3	.
O=C(c1ccc(Cl)c(S(=O)(=O)N2CCOCC2)c1)N1CCCCCC1	8	-19	-1	-7	-4	-3
O=c1cc(-c2ccccc2)nc2cc(-c3ccc(Br)cc3)[nH]n12	-2	-12	1	2	3	4
O=C(COc1ccc(C(=O)NCC2CCCO2)cc1)Nc1cccc(C(F)(F)F)c1 (stereo not given)	4	-10	5	-3	3	-2
O=S(=O)(c1ccc(NC(=S)N/N=C/c2ccc(O)c(O)c2)cc1)N1CCOCC1	37*	8	-3	-6	-5	0
O=C(CSc1cccc2cccnc12)N/N=C/c1ccc(F)cc1	12	1	-8	2	16	-1
CCOC(=O)NC(=O)/C(C#N)=C\Nc1ccc(Cl)cc1Cl	4	4	1	-4	2	0
CC1CC(=Cc2ccc([N+](=O)[O-])cc2)C(=O)O1 (stereo not given)	31*	.	.	.	-2	.
CCc1nnc(SCC(=O)Nc2ccc(N3CCOCC3)cc2)n1C	3	-2	-4	-13	-2	-1
SMILES	GDH-TPI inh	Rv3671c protease	RecA splice inh	Mtb betalactam	Mtb FBA inh	Mtb UGM inh
CN(N)C(=S)NCc1ccccc1	-3	-3	-1	?	+	3
O=C(NCC1CCCO1)C(=O)N/N=C/c1ccc(O)c(Cl)c1 (stereo not given)	55*	5	-1	-4	3	-1
CCC(C(=O)Nc1cccc(C(=O)O)c1C)c1ccccc1 (stereo not given)	8	-4	0	-3	143*	-1
COc1ccccc1C(=O)Nc1cc2c(ccc3ccccc32)oc1=O	.	7	-2	6	.	0
CCOC(=O)c1c(NC(=O)CSc2nc3ccccc3s2)sc(C(C)=O)c1C	33*	-20	3	17	0	0
COc1ccc(C2CC(c3ccccc3C(F)(F)F)=NN2c2ccc(S(N)(=O)=O)cc2)cc1 (stereo not given)	-10	.	.	.	+	.
CCOC(=O)c1[nH]c2ccc(OCC)cc2c1NC(=O)CN1CCN(c2ccccc2)CC1	-6	-1	0	-5	13	-1
CCN(C(=O)CN(C1=NC2CS(=O)(=O)CC2S1)c1ccc(OC)cc1)c1cccc(C)c1 (stereo not given)	2	.	.	.	-4	.
Cc1[nH]c(C)c(S(=O)(=O)NCc2ccco2)c1C(=O)N1CCCCC1	1	-3	-4	-2	-1	-1
C=C(C)COc1ccc2c(CC)cc(=O)oc2c1C	11	-4	0	8	21	0
CN(C(=O)CSc1nnnn1-c1ccc(O)cc1)C1CCCCC1	-2	15	.	-3	3	0
CCn1c(C)nnc1SCC(=O)Nc1ccc(Cl)cc1	1	.	-2	1	0	-1
CCC(CC)C(=O)N1N=C(c2ccc(NS(C)(=O)=O)cc2)CC1c1ccccc1 (stereo not given)	23	0	0	5	+	-1
CC1=C(C(=O)N(C)C)CC(CC(=O)NCCc2ccccn2)C(=O)N1Cc1ccc(C(C)(C)C)cc1 (stereo not given)	3	.	.	.	1	.
Cc1ccc(NC(=O)CN2C(=O)N/C(=C/c3ccc(C)s3)C2=O)cc1	32*	-33	-10	6	-1	0
OCc1ccc(-c2cncc3nccn23)cc1	13	.	.	.	+	.
Cc1ccnc(NS(=O)(=O)c2ccc(NC(=O)Cc3ccc(Br)cc3)cc2)n1	-2	2	-1	7	1	3
OCCCNc1nc(-c2ccccc2)c2cc(Br)ccc2n1	0	2	-47	4	13	2
O=C(Cc1ccc(F)cc1)c1ccc(O)cc1O	46*	-14	2	-3	-1	-1
CC1CCCCN1CC(=O)c1c(N)n(Cc2ccccc2)c(=O)n(C)c1=O (stereo not given)	-5	7	-1	-9	0	0
CNc1nnc(-c2ccncc2)s1	16	-7	2	6	145*	-1
Cc1c(Cl)c(=O)oc2cc(OCC(=O)N3CCCC(C)C3)ccc12 (stereo not given)	17	10	.	-8	+	-3
O=C(CCS(=O)(=O)Cc1ccccc1)N1CCN(c2ccccc2)CC1	2	-8	1	-7	-4	3
CCOc1ccc(NC(=O)Nc2cc(-c3ccccc3)sc2C(=O)OC)cc1	10	-10	-2	0	1	1
Cc1cccc(-c2cc(C(=O)Nc3cccnc3)c3ccccc3n2)c1	-1	-6	.	87	-2	-1
COc1ccc(-c2ccc3oc(-c4ccc(OC)cc4)c(C#CCO)c3c2)cc1	31*	-8	1	13	16	0
